Measured values from the supplement of paper PMC10849652.
The full data set covers some 7,900 targets. This sample favours those with a hit. About 0.6% of all pairs of compound and target were hits. A number with no mark means an inactive call.

How the values were obtained:
Test in all cases: log2 fold change, soluble protein after heating vs DMSO (PISA); higher = thermal stabilisation; K562 cells, 10 uM, 30 min; active = over 0.2 and 3.5 SD of the protein, either way, in both replicates (recomputed)
erlotinib = compound: C#Cc1cccc(Nc2ncnc3cc(OCCOC)c(OCCOC)cc23)c1 [erlotinib]
Method in brief: (§1)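 K562 cells at 2×10^6 cells/mL were treated for 30 min with 10 μM compound, and aliquots were heated for 3 min over 48°C-58°C before pooling. Extraction used PBS with 0.5% NP-40 at 4°C, and soluble protein was the supernatant after 21,000xg for 90 min, measured by TMTpro 16plex LC-MS/MS with channel sums equalised. Thermal stability values, relative to control samples and from duplicates, are log2 fold changes.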

[1] = compound: C/C(=N\NC(=O)C1=CC(=CC=C1)S(=O)(=O)N2CCOCC2)/C3=C(C=CC(=C3)Cl)O
Method in brief: as §1

[2] = compound: C1=CC(=C(C=C1Cl)C2=NC3=NC=CN=C3C(=N2)NC4=CC=NC=C4)F
Method in brief: as §1

[3] = compound: C1=CC(=CC=C1C2=NC3=C(N2)C=C(C=C3)C(=O)N)OC4=CC=C(C=C4)Cl
Method in brief: as §1

[4] = compound: C1=CC2=C(C=CC(=C2)/C=C\3/C(=O)NC(=NCC4=CC=CS4)S3)N=C1
Method in brief: as §1

[5] = compound: C1=CC2=NC=CN=C2C=C1/C=C/3\C(=O)NC(=O)S3
Method in brief: as §1

[6] = compound: C1=CC=C(C=C1)C2=NC(=C(N2)C3=CC=NC=C3)C4=CC(=C(C=C4)Cl)O
Method in brief: as §1

[7] = compound: C1=CC=C2C(=C1)C3=NNC4=CC=CC(=C43)C2=O
Method in brief: as §1

[8] = compound: C1CCN(C1)C(=O)NC2=CC=CC(=C2)NC3=NC=C(C(=N3)NCCC4=CN=CN4)Br
Method in brief: as §1

[9] = compound: C1CN(CCC1(CC2=CC=C(C=C2)Cl)N)C3=NC=NC4=C3C=CN4
Method in brief: as §1

IRAK-1-4 Inhibitor I = compound: C1COCCN1CCN2C3=CC=CC=C3N=C2NC(=O)C4=CC(=CC=C4)[N+](=O)[O-] [IRAK-1-4 Inhibitor I]
Method in brief: as §1

ibrutinib = compound: C=CC(=O)N1CCC[C@@H](n2nc(-c3ccc(Oc4ccccc4)cc3)c3c(N)ncnc32)C1 [ibrutinib]
Method in brief: as §1

[10] = compound: CC(=O)c1cnc2ccc(-c3cc(Cl)c(O)c(Cl)c3)nc2c1N[C@H]1CC[C@H](CN(C)C)CC1
Method in brief: as §1

ralimetinib = compound: CC(C)(C)Cn1c(N)nc2ccc(-c3[nH]c(C(C)(C)C)nc3-c3ccc(F)cc3)nc21 [ralimetinib]
Method in brief: as §1

[11] = compound: CC(C)(O)CC(=O)NCCn1ccc2ncnc(Nc3ccc(Oc4cccc(C(F)(F)F)c4)c(Cl)c3)c21
Method in brief: as §1

[12] = compound: CC(C)C1=C2N=C(C=C(N2N=C1)NCC3=CC=CC=C3)NCCCCCCN
Method in brief: as §1

[13] = compound: CC(C)C[C@@H](C=O)NC(=O)[C@H](CC(C)C)NC(=O)[C@H](CC(C)C)NC(=O)OCc1ccccc1
Method in brief: as §1

pinometostat = compound: CC(C)N(C[C@H]1O[C@@H](n2cnc3c(N)ncnc32)[C@H](O)[C@@H]1O)[C@H]1C[C@@H](CCc2nc3cc(C(C)(C)C)ccc3[nH]2)C1 [pinometostat]
Method in brief: as §1

[14] = compound: CC1=C(C(CC(=O)N1)C2=CC=C(C=C2)C(F)(F)F)C(=O)NC3=C(C=C4C(=C3)C=NN4)F
Method in brief: as §1

[15] = compound: CC1=C(C2=C(C=C1)C(=O)C3=CC=CC=C3N2CCCN)C
Method in brief: as §1

Chain of UniProt Q9BTX3 (Q9BTX3 whole entry, looked up): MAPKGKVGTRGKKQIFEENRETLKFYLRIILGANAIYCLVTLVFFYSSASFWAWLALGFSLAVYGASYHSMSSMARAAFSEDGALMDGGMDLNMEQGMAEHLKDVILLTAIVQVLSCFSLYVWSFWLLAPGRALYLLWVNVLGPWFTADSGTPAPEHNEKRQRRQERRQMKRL
Chain of UniProt A0JNW5 (A0JNW5 whole entry, looked up): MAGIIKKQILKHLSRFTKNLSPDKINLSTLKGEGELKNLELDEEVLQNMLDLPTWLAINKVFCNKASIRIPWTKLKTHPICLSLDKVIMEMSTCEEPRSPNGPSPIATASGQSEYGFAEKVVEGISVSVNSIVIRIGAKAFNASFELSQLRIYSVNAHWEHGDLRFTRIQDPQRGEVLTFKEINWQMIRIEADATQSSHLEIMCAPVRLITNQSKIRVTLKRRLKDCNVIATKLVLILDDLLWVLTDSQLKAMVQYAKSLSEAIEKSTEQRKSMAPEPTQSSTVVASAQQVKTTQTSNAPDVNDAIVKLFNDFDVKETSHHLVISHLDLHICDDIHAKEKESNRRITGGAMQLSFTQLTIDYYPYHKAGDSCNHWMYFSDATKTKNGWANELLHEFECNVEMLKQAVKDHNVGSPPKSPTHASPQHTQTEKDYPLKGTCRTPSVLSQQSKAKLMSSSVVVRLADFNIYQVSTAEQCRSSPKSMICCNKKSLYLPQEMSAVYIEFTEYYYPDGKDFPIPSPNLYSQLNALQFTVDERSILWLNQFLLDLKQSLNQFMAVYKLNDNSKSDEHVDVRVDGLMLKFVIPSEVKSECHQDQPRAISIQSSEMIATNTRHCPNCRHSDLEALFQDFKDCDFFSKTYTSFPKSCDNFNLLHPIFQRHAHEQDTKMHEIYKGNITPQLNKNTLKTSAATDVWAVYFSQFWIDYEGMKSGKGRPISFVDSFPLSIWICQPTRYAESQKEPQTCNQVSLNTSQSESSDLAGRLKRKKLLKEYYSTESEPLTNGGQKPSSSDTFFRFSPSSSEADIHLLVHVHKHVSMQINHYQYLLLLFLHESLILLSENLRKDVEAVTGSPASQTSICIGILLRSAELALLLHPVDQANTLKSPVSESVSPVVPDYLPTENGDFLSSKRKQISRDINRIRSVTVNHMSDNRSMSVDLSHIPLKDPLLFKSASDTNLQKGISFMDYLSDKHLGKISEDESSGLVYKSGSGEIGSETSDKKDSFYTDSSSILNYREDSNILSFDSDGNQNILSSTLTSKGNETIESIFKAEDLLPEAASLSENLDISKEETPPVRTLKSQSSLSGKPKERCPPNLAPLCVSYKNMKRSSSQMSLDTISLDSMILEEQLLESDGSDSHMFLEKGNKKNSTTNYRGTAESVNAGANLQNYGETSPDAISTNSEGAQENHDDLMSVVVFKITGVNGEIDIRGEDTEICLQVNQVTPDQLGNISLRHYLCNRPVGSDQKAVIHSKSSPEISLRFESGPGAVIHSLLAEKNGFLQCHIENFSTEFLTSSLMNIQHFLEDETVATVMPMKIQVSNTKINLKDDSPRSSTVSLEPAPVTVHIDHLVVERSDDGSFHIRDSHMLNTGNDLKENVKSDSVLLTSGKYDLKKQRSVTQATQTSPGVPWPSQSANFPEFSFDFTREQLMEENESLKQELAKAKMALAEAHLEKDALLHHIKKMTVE
Chain of UniProt Q96AX1 (Q96AX1 whole entry, looked up): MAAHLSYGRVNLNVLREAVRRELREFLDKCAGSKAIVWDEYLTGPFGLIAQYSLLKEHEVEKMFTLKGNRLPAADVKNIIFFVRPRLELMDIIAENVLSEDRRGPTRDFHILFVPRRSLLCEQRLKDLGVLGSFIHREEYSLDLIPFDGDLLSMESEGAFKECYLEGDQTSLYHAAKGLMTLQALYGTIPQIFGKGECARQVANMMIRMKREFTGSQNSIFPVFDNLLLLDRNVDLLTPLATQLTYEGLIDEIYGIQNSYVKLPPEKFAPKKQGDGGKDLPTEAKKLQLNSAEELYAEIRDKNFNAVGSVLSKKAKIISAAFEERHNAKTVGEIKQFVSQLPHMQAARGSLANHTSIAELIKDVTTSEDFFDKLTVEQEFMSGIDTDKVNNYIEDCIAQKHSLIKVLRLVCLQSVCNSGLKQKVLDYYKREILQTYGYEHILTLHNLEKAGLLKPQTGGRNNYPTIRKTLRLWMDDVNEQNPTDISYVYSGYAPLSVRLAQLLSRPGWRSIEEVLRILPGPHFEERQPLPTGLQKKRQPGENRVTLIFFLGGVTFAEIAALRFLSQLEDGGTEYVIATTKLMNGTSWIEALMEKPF
Chain of UniProt Q9NZ09 (Q9NZ09 whole entry, looked up): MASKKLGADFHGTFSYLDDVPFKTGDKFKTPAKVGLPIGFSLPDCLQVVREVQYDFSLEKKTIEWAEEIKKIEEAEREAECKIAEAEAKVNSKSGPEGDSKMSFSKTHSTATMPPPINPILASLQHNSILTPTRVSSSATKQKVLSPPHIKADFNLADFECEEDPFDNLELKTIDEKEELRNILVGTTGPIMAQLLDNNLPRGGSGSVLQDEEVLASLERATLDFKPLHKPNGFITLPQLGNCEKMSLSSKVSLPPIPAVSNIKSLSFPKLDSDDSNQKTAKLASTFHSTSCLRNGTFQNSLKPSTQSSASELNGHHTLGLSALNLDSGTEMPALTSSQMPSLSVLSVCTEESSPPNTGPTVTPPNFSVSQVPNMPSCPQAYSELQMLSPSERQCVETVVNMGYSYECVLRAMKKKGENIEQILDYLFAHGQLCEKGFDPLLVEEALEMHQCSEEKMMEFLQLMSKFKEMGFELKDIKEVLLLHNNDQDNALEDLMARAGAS
Chain of UniProt Q8NDZ6 (Q8NDZ6 whole entry, looked up): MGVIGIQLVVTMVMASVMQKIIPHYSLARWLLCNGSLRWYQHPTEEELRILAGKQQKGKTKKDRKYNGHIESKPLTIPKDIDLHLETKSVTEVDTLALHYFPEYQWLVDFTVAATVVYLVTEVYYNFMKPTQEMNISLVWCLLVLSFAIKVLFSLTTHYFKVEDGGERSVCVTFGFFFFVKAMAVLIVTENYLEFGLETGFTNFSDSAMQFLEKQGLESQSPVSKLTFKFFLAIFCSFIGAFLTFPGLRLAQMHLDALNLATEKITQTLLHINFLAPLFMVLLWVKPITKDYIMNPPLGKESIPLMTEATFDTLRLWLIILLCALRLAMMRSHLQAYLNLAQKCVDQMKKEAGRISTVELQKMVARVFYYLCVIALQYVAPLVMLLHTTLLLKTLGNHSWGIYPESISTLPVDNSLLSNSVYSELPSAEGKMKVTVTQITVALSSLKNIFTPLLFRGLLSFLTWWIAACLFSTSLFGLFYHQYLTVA
Chain of UniProt O75554 (O75554 whole entry, looked up): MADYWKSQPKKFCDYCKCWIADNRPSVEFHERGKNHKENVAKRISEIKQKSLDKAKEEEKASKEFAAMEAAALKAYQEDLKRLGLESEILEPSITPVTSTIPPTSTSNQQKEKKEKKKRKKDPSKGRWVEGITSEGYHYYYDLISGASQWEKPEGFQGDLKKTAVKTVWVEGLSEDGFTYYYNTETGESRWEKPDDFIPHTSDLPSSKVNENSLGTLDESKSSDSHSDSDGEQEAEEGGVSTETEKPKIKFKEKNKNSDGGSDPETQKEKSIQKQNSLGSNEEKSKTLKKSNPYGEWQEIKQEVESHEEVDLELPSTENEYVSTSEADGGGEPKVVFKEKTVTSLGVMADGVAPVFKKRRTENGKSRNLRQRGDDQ
Chain of UniProt Q6NXR4 (Q6NXR4 whole entry, looked up): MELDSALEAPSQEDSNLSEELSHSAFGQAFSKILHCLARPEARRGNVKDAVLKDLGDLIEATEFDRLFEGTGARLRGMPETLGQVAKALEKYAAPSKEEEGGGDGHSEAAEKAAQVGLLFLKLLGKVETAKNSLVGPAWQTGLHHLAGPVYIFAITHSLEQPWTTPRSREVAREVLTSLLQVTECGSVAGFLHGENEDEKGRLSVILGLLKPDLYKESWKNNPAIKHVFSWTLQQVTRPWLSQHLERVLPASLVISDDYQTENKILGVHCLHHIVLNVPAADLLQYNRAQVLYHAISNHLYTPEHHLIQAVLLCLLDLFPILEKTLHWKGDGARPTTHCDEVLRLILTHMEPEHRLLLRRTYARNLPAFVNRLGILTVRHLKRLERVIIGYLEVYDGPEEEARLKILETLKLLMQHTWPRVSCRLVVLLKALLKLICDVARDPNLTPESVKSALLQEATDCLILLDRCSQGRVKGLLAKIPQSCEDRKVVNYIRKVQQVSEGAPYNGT
Chain of UniProt Q9NP79 (Q9NP79 whole entry, looked up): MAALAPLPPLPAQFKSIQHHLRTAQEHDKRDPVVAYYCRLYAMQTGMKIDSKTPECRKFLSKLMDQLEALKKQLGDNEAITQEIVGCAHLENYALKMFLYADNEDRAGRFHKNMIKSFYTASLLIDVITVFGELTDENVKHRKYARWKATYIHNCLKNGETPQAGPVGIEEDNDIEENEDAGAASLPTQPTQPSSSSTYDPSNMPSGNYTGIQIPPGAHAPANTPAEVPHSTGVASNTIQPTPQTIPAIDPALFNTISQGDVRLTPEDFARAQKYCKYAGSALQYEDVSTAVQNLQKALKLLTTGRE
Chain of UniProt Q9Y6I4 (Q9Y6I4 whole entry, looked up): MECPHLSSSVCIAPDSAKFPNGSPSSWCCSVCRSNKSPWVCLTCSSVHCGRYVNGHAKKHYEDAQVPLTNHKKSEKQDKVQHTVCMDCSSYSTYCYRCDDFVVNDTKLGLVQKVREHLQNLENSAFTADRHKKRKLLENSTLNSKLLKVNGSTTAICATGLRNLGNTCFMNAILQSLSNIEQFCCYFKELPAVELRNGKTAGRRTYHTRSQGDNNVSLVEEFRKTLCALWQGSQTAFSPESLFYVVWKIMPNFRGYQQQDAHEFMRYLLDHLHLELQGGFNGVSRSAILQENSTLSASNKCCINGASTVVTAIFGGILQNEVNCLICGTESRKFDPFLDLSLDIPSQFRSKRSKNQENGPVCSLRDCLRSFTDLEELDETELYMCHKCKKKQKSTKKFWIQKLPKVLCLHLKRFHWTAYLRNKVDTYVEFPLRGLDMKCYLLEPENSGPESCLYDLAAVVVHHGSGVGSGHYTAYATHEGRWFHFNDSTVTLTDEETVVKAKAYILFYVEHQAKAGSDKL

| Target | log2 fold change (erlotinib) | log2 fold change [1] | log2 fold change [2] | log2 fold change [3] | log2 fold change [4] | log2 fold change [5] | log2 fold change [6] | log2 fold change [7] | log2 fold change [8] | log2 fold change [9] | log2 fold change (IRAK-1-4 Inhibitor I) | log2 fold change (ibrutinib) | log2 fold change [10] | log2 fold change (ralimetinib) | log2 fold change [11] | log2 fold change [12] | log2 fold change [13] | log2 fold change (pinometostat) | log2 fold change [14] | log2 fold change [15] |
| --- | --- | --- | --- | --- | --- | --- | --- | --- | --- | --- | --- | --- | --- | --- | --- | --- | --- | --- | --- | --- |
| TTI2 (UniProt Q6NXR4) | 0 | 0.053 | 0.003 | -0.035 | 0.029 | -0.036 | -0.095 | 0.046 | 0.008 | -0.028 | -0.032 | -0.006 | 0.005 | 0.033 | -0.196 | -0.079 | 0.032 | 0.016 | -0.044 | 0.033 |
| USP3 (UniProt Q9Y6I4) | 0.099 | 0.114 | 0.121 | 0.004 | -0.062 | 0.014 | 0.057 | -0.052 | 0.007 | 0.095 | 0.035 | -0.083 | -0.126 | -0.013 | -0.107 | -0.146 | -0.145 | -0.075 | 0.006 | -0.006 |
| UHRF1BP1L (UniProt A0JNW5) | -0.024 | 0.017 | 0.016 | 0.027 | 0.042 | 0.01 | -0.009 | 0.025 | -0.007 | 0.061 | 0.018 | -0.051 | -0.076 | -0.009 | 0.193 | 0.242 (active) | -0.004 | 0.03 | -0.027 | -0.019 |
| VTA1 (UniProt Q9NP79) | -0.05 | 0.124 | 0.07 | 0.018 | -0.007 | 0.025 | -0.02 | 0.029 | 0.01 | -0.024 | -0.02 | -0.001 | -0.013 | -0.009 | -0.074 | -0.12 | -0.007 | -0.041 | 0.012 | 0.068 |
| WBP4 (UniProt O75554) | 0 | -0.07 | 0.04 | 0.009 | -0.082 | 0.031 | -0.059 | -0.055 | 0.031 | 0.036 | 0.082 | -0.001 | 0.033 | -0.057 | -0.001 | 0.098 | 0.041 | -0.06 | -0.003 | 0.02 |
| VPS33A (UniProt Q96AX1) | 0.025 | 0.035 | -0.054 | -0.01 | 0.057 | 0.013 | 0.005 | -0.023 | -0.051 | -0.083 | -0.017 | -0.021 | -0.001 | 0.048 | -0.065 | -0.299 (active) | 0.054 | 0.099 | 0.035 | 0.005 |
| TMEM208 (UniProt Q9BTX3) | -0.021 | 0.032 | 0.101 | 0.046 | 0.13 | 0.011 | -0.054 | -0.098 | -0.002 | 0.033 | 0.04 | -0.09 | 0.078 | -0.145 | -0.088 | -0.412 (active) | 0.046 | 0.081 | -0.016 | 0.081 |
| UBAP1 isoform 4 (UniProt Q9NZ09) | 0.001 | 0.127 | 0.013 | 0.049 | 0.025 | 0.027 | -0.02 | 0.024 | 0.058 | -0.093 | -0.058 | 0.07 | -0.001 | -0.024 | -0.044 | -0.087 | 0.107 | 0.018 | 0.184 | -0.112 |
| TMEM161B (UniProt Q8NDZ6) | 0.037 | -0.074 | 0.013 | -0.021 | -0.054 | 0.018 | 0.159 | -0.026 | -0.053 | -0.03 | 0.06 | -0.039 | 0.008 | -0.097 | -0.227 (active) | -0.052 | 0.015 | -0.002 | -0.031 | 0.022 |
